The text below walks through data of PubChem BioAssay (Tox21).

Results filed as inconclusive are left out. Active and inactive are the calls of the source. Calls come from the whole dose curve; as a rule, active = well fitted inhibition curve with a large enough effect in the repeat runs; inconclusive = weak or mixed curves; inactive = no such curve, though single readings can be large or run the other way.
% is set by controls: 0 for no effect and ±100 for the full control effect; potency is the fitted concentration of half-maximal effect.

Cytochrome P450 2C9 (Homo sapiens), sequence (P11712 whole entry, looked up): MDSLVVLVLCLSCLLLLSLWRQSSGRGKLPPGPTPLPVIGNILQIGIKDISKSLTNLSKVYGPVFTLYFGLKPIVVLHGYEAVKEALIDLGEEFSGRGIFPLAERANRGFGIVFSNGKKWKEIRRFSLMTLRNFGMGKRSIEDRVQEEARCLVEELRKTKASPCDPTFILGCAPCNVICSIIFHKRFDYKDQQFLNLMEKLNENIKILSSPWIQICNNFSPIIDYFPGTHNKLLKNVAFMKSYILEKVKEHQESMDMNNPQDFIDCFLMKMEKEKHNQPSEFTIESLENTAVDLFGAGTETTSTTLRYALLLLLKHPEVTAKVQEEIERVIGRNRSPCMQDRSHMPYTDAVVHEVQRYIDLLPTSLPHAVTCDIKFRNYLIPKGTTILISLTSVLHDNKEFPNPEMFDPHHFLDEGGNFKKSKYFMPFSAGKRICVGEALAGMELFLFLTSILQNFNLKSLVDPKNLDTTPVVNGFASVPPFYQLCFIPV
Cytochrome P450 2C19 (Homo sapiens), sequence (P33261 whole entry, looked up): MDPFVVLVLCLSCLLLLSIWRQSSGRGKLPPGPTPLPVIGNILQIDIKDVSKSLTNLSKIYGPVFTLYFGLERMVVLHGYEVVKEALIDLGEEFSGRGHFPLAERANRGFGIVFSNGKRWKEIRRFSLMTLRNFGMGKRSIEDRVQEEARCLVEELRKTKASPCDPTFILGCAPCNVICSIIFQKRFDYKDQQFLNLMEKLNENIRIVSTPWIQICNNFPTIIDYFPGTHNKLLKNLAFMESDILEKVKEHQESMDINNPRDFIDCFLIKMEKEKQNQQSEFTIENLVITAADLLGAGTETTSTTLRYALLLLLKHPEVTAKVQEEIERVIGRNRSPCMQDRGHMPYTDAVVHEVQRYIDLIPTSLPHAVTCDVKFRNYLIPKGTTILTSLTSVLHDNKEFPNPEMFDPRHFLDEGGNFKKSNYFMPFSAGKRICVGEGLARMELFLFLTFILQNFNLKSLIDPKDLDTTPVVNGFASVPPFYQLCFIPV
Cytochrome P450 1A2 (Homo sapiens), sequence (P05177 whole entry, looked up): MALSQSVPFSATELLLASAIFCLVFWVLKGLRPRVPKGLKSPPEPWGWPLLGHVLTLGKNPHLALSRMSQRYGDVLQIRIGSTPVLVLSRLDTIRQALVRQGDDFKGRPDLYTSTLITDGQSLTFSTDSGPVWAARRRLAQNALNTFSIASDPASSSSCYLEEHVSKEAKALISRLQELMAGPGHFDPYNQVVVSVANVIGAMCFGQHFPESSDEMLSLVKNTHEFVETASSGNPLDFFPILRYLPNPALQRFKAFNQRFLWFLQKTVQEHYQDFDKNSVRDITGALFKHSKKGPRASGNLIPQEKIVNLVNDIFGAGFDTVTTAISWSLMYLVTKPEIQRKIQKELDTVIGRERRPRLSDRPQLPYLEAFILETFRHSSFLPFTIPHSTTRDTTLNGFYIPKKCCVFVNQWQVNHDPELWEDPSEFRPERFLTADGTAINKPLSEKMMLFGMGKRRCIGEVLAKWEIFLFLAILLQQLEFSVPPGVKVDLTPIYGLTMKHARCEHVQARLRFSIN

The first test concerns the target Cytochrome P450 2C19 (Homo sapiens) (UniProt P33261). The test can be described thus: Cytochrome P450 Family 2 Subfamily C Member 19 (CYP2C19) small molecule antagonists: luciferase reporter qHTS assay (AID 1671197). Note: nearly all actives have a fitted effect of over 65% in size. The settings on record: P450-Glo CYP2C19 enzyme, luciferin luminescence, 1 h; series mostly up to 115 µM; activity change, negative = inhibition: at the top concentration. The essentials:
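CYP2C19 P450-Glo, 1536-well qHTS. Cpd + enzyme/proluciferin substrate 10 min RT; + NADPH regen, 37C 1 h; stop with luciferin detection reagent, 20 min RT, luminescence (RLU). Pos ctrl ketoconazole.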
Background: In a reporter assay the amount or activity of a reporter protein is the signal.
On to `CCCOCCC`, for which the “activity change, negative = inhibition” value was -5.48% (inactive).

Consider `CCCCOc1cc(C(=O)NCCN(CC)CC)c2ccccc2n1`, for which the Potency was 34.7 µM (active).

With `CC(C)C(=O)OCC(C)(C)C(O)C(C)C` (configuration not stated), the “activity change, negative = inhibition” value was -18.1% (inactive).

On to `CN1CCN(C2=Nc3ccccc3Oc3ccc(Cl)cc32)CC1`, for which the Potency is 8.71 µM (active).

For `CCN(CC)CCNC(=O)COc1ccc(Cl)cc1`, the “activity change, negative = inhibition” value is 14.8% [at 52.9 µM] (inactive).

For the compound `Cc1ccc([N+](=O)[O-])cc1Cl`, the “activity change, negative = inhibition” value is 22.1% (inactive).

Take `CCOc1ccc(NC(N)=O)cc1`: the “activity change, negative = inhibition” value is 5.28% (inactive).

Consider `COC(=O)/C=C(/C)N`, for which the “activity change, negative = inhibition” value is 12.9% [at 52.9 µM] (inactive).

Take `NNS(=O)(=O)c1ccc(Oc2ccc(S(=O)(=O)NN)cc2)cc1`: the Potency is 10 µM (active).

For the compound `CC(=O)O[C@H]1CC[C@@]2(C)C(=CC[C@@H]3[C@@H]2CC[C@]2(C)C(C(C)=O)=CC[C@@H]32)C1`, the “activity change, negative = inhibition” value was 13.9% [at 52.9 µM] (inactive).

Regarding `O=c1[nH]c(=O)n([C@H]2C[C@H](O)[C@@H](CO)O2)cc1C(F)(F)F`, the “activity change, negative = inhibition” value is -8.2% [at 52.9 µM] (inactive).

On to `CC(=O)OC1C2(C)CCC(C2)C1(C)C` (configuration not stated), for which the “activity change, negative = inhibition” value was 2.2% (inactive).

For the compound `CCc1nnc(NS(=O)(=O)c2ccc(N)cc2)s1`, the “activity change, negative = inhibition” value is 32.8% [at 52.9 µM] (inactive).

Turning to `COC(C)CCO` (configuration not stated), the “activity change, negative = inhibition” value is 3.54% (inactive).

Turning to `O=C(O[C@@H](C(=O)O)[C@@H](OC(=O)c1ccccc1)C(=O)O)c1ccccc1`, the Potency is 45.6 µM (active).

`CCN1CC(CCN2CCOCC2)C(c2ccccc2)(c2ccccc2)C1=O` (configuration not stated): the “activity change, negative = inhibition” value is -24% [at 52.9 µM] (inactive).

Take `NC(=O)Cc1cccc(C(=O)c2ccccc2)c1N`: the Potency is 34.7 µM (active).

On to `CN1CCN(N)CC1`, for which the “activity change, negative = inhibition” value is 1.6% [at 52.9 µM] (inactive).

On to `O=C1CCCCCCCCCCC(=O)OCCO1`, for which the Potency was 35.6 µM (active).

`CCCCC1CCC(=O)O1` (configuration not stated): the “activity change, negative = inhibition” value is 22.7% (inactive).

As for `CCOC(=O)NCCC[Si](OCC)(OCC)OCC`, the “activity change, negative = inhibition” value is -11.3% (inactive).

As to `CCCNC(C)C(=O)Nc1c(C)csc1C(=O)OC` (configuration not stated), the “activity change, negative = inhibition” value is -14% [at 52.9 µM] (inactive).

For `Nc1cccc(S(=O)(=O)O)c1`, the “activity change, negative = inhibition” value was -21.9% (inactive).

Turning to `O=c1oc2c(O)c(O)cc3c(=O)oc4c(O)c(O)cc1c4c23`, the activity change, negative = inhibition is 0.227% [at 23.6 µM] (inactive).

Regarding `CC/C=C\CCOC(=O)C(C)C`, the “activity change, negative = inhibition” value is -17.7% (inactive).

Consider `CCN(CC)CCOc1ccc(Cc2ccccc2)cc1`, for which the Potency is 0.55 µM (active).

On to `CCCCCCCCc1ccc(S(=O)(=O)O)cc1`, for which the “activity change, negative = inhibition” value was -17.3% (inactive).

`CC(C)C(=O)OC/C=C/c1ccccc1`: the Potency was 39.9 µM (active).

In the case of `CC(=O)Nc1ccc(C)c(Cl)c1`, the Potency was 22.4 µM (active).

Take `CCCCCCCCCC/C=C/C#N`: the “activity change, negative = inhibition” value was 12.4% (inactive).

Regarding `Oc1ccccc1F`, the “activity change, negative = inhibition” value is -5.5% (inactive).

In the case of `Cc1c(C(=O)NCCO)[n+](=O)c2ccccc2n1[O-]`, the “activity change, negative = inhibition” value is -8.13% [at 52.9 µM] (inactive).

Take `Cc1onc(-c2ccccc2)c1C(=O)Cl`: the “activity change, negative = inhibition” value was -8.22% [at 52.9 µM] (inactive).

For the compound `CN1C(=O)CC(c2ccccc2)C1=O` (configuration not stated), the “activity change, negative = inhibition” value was 3.94% [at 52.9 µM] (inactive).

As to `OC[C@H]1O[C@@H](O[C@H]2[C@H](O)[C@@H](O)[C@H](O)O[C@@H]2CO)[C@H](O)[C@@H](O)[C@H]1O`, the “activity change, negative = inhibition” value is 2.53% (inactive).

Take `Cc1ccc(C=O)s1`: the “activity change, negative = inhibition” value was 14.8% (inactive).

In the case of `CC(C)O`, the “activity change, negative = inhibition” value was -14.5% (inactive).

Regarding `CCC/C=C/CO`, the “activity change, negative = inhibition” value was -6.92% (inactive).

The next test has as its target Cytochrome P450 2C9 (Homo sapiens) (UniProt P11712). In words: Cytochrome P450 Family 2 Subfamily C Member 9 (CYP2C9) small molecule antagonists: luciferase reporter qHTS assay (AID 1671198). Note: nearly all actives have a fitted effect of over 50% in size. The settings on record: P450-Glo CYP2C9 enzyme assay, luciferin luminescence; series mostly up to 53 µM; activity change, negative = inhibition: at the top concentration. The essentials: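 P450-Glo proluciferin substrate with CYP2C9 enzyme; 10 min RT preincubation, then NADPH regeneration 1 h at 37C; luciferin detection reagent 20 min RT, luminescence in relative luminescence units.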
Take `CCCCOc1cc(C(=O)NCCN(CC)CC)c2ccccc2n1`: the “activity change, negative = inhibition” value is -4.84% (inactive).

In the case of `CC(C)C(=O)OCC(C)(C)C(O)C(C)C` (configuration not stated), the “activity change, negative = inhibition” value was -9.12% [at 115 µM] (inactive).

With `CCN(CC)CCNC(=O)COc1ccc(Cl)cc1`, the “activity change, negative = inhibition” value is 0.322% (inactive).

In the case of `Cc1ccc([N+](=O)[O-])cc1Cl`, the “activity change, negative = inhibition” value was 15% [at 115 µM] (inactive).

For the compound `CCOc1ccc(NC(N)=O)cc1`, the “activity change, negative = inhibition” value was -15% [at 115 µM] (inactive).

Consider `COC(=O)/C=C(/C)N`, for which the “activity change, negative = inhibition” value is -11.1% (inactive).

For the compound `NNS(=O)(=O)c1ccc(Oc2ccc(S(=O)(=O)NN)cc2)cc1`, the Potency is 5.03 µM (active).

As for `CC(=O)O[C@H]1CC[C@@]2(C)C(=CC[C@@H]3[C@@H]2CC[C@]2(C)C(C(C)=O)=CC[C@@H]32)C1`, the “activity change, negative = inhibition” value was -3.82% (inactive).

Turning to `O=c1[nH]c(=O)n([C@H]2C[C@H](O)[C@@H](CO)O2)cc1C(F)(F)F`, the “activity change, negative = inhibition” value is -3.15% (inactive).

Regarding `CC(=O)OC1C2(C)CCC(C2)C1(C)C` (configuration not stated), the “activity change, negative = inhibition” value is -9.91% [at 115 µM] (inactive).

On to `COC(C)CCO` (configuration not stated), for which the “activity change, negative = inhibition” value was -9.7% [at 115 µM] (inactive).

Regarding `O=C(O[C@@H](C(=O)O)[C@@H](OC(=O)c1ccccc1)C(=O)O)c1ccccc1`, the “activity change, negative = inhibition” value is -28.5% [at 115 µM] (inactive).

For the compound `CCCCC1CCC(=O)O1` (configuration not stated), the “activity change, negative = inhibition” value is -13.2% [at 115 µM] (inactive).

On to `CCOC(=O)NCCC[Si](OCC)(OCC)OCC`, for which the “activity change, negative = inhibition” value was -6.16% [at 115 µM] (inactive).

In the case of `CCCNC(C)C(=O)Nc1c(C)csc1C(=O)OC` (configuration not stated), the “activity change, negative = inhibition” value was -6.44% (inactive).

Take `CC(C)C(=O)OC/C=C/c1ccccc1`: the Potency was 35.6 µM (active).

Consider `CC(=O)Nc1ccc(C)c(Cl)c1`, for which the “activity change, negative = inhibition” value is -15.4% [at 115 µM] (inactive).

As for `CCCCCCCCCC/C=C/C#N`, the “activity change, negative = inhibition” value is -21.4% [at 115 µM] (inactive).

For `Oc1ccccc1F`, the “activity change, negative = inhibition” value was -7.68% [at 115 µM] (inactive).

Regarding `OC[C@H]1O[C@@H](O[C@H]2[C@H](O)[C@@H](O)[C@H](O)O[C@@H]2CO)[C@H](O)[C@@H](O)[C@H]1O`, the “activity change, negative = inhibition” value was -7.25% [at 115 µM] (inactive).

Turning to `Cc1ccc(C=O)s1`, the “activity change, negative = inhibition” value is -7.84% [at 115 µM] (inactive).

Regarding `CC(C)O`, the “activity change, negative = inhibition” value is -0.923% [at 115 µM] (inactive).

The next test deals with Cytochrome P450 1A2 (Homo sapiens) (UniProt P05177). The test can be described thus: Cytochrome P450 Family 1 Subfamily A Member 2 (CYP1A2) small molecule antagonists: luciferase reporter qHTS assay (AID 1671199). Note: nearly all actives have a fitted effect of over 50% in size. The following applies: P450-Glo CYP1A2 enzyme, luciferin luminescence, 1 h; series mostly up to 53 µM; activity change, negative = inhibition: at the top concentration. The essentials:
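Luminescence readout (relative luminescence units) after luciferin detection reagent, 20 min RT. Preceded by 1 h room-temperature CYP1A2 reaction with NADPH regeneration solution following 10 min compound preincubation with enzyme and proluciferin substrate. Furafylline positive control.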
Consider `CCCOCCC`, for which the “activity change, negative = inhibition” value is -26.1% [at 115 µM] (inactive).

For `CN1CCN(C2=Nc3ccccc3Oc3ccc(Cl)cc32)CC1`, the “activity change, negative = inhibition” value is -11.5% (inactive).

For `Cc1ccc([N+](=O)[O-])cc1Cl`, the “activity change, negative = inhibition” value is -2.28% [at 115 µM] (inactive).

Consider `CCOc1ccc(NC(N)=O)cc1`, for which the Potency is 35.6 µM (active).

Take `NNS(=O)(=O)c1ccc(Oc2ccc(S(=O)(=O)NN)cc2)cc1`: the “activity change, negative = inhibition” value was -19% [at 115 µM] (inactive).

Consider `CC(=O)O[C@H]1CC[C@@]2(C)C(=CC[C@@H]3[C@@H]2CC[C@]2(C)C(C(C)=O)=CC[C@@H]32)C1`, for which the “activity change, negative = inhibition” value is 13.4% (inactive).

With `O=c1[nH]c(=O)n([C@H]2C[C@H](O)[C@@H](CO)O2)cc1C(F)(F)F`, the “activity change, negative = inhibition” value was -15.1% (inactive).

On to `CCc1nnc(NS(=O)(=O)c2ccc(N)cc2)s1`, for which the “activity change, negative = inhibition” value was -5.16% (inactive).

`COC(C)CCO` (configuration not stated): the “activity change, negative = inhibition” value was -14.3% [at 115 µM] (inactive).

With `O=C(O[C@@H](C(=O)O)[C@@H](OC(=O)c1ccccc1)C(=O)O)c1ccccc1`, the Potency was 72.2 µM (active).

With `CCN1CC(CCN2CCOCC2)C(c2ccccc2)(c2ccccc2)C1=O` (configuration not stated), the “activity change, negative = inhibition” value was -10.4% (inactive).

Consider `NC(=O)Cc1cccc(C(=O)c2ccccc2)c1N`, for which the Potency is 15.5 µM (active).

With `CN1CCN(N)CC1`, the “activity change, negative = inhibition” value is 14.7% (inactive).

On to `O=C1CCCCCCCCCCC(=O)OCCO1`, for which the Potency is 22.4 µM (active).

Take `CCOC(=O)NCCC[Si](OCC)(OCC)OCC`: the “activity change, negative = inhibition” value is -12% [at 115 µM] (inactive).

Regarding `Nc1cccc(S(=O)(=O)O)c1`, the “activity change, negative = inhibition” value is -23.3% [at 115 µM] (inactive).

`O=c1oc2c(O)c(O)cc3c(=O)oc4c(O)c(O)cc1c4c23`: the “activity change, negative = inhibition” value is 12.7% [at 23.6 µM] (inactive).

Take `CC/C=C\CCOC(=O)C(C)C`: the “activity change, negative = inhibition” value is -26.1% [at 115 µM] (inactive).

Consider `CCN(CC)CCOc1ccc(Cc2ccccc2)cc1`, for which the “activity change, negative = inhibition” value is -3.39% (inactive).

Consider `CCCCCCCCc1ccc(S(=O)(=O)O)cc1`, for which the “activity change, negative = inhibition” value was 7.8% [at 115 µM] (inactive).

As to `CC(=O)Nc1ccc(C)c(Cl)c1`, the Potency was 8.94 µM (active).

With `Oc1ccccc1F`, the Potency is 35.5 µM (active).

In the case of `Cc1c(C(=O)NCCO)[n+](=O)c2ccccc2n1[O-]`, the “activity change, negative = inhibition” value was -14.7% (inactive).

Take `Cc1onc(-c2ccccc2)c1C(=O)Cl`: the “activity change, negative = inhibition” value was -11.2% (inactive).

In the case of `CN1C(=O)CC(c2ccccc2)C1=O` (configuration not stated), the “activity change, negative = inhibition” value was -8.55% (inactive).

For the compound `OC[C@H]1O[C@@H](O[C@H]2[C@H](O)[C@@H](O)[C@H](O)O[C@@H]2CO)[C@H](O)[C@@H](O)[C@H]1O`, the “activity change, negative = inhibition” value was -12.8% [at 115 µM] (inactive).

In the case of `CCC/C=C/CO`, the “activity change, negative = inhibition” value is -23.6% [at 115 µM] (inactive).
